In PubChem BioAssay (NCATS):
Active and inactive are the calls of the source. Calls follow the shape of the dose curve; as a rule, active = well fitted activation curve with a large enough effect; inconclusive = small, poorly fitted or top-dose-only effect; inactive = flat fitted curve, though single readings scatter.

Test: Confirmation and Secondary Assay for Modulators of Hemoglobin Beta Chain Splicing at IVS2 654 locus (AID 910);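 also: HeLa cells stably carrying EGFP split by mutant beta-globin IVS2-654 intron; per-well total GFP intensity by laser scanning cytometry after 2-day treatment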
Conditions: HeLa EGFP-654 splicing reporter, GFP fluorescence, 48 h; series mostly up to 46.1 µM
Summary of the method: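 Readout: per-well total peak green fluorescence (488 nm ex, 500–520 nm em) from objects 5–250 µm, reflecting correct splicing of an EGFP-654 reporter. Compounds were applied for 2 days at 37 °C to overnight-plated HeLa EGFP-654 cells; controls were DMSO and 500 nM IVS2-654 PNA.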

outcome, inactive:
CC1/C=C/C=C/C=C/C=C/C=C/C=C/C=C/C(OC2OC(C)C(O)C(N)C2O)CC2O[C@@](O)(CC(O)CC(O)C(O)CCC(O)CC(O)CC(=O)OC(C)[C@H](C)C1O)CC(O)C2C(=O)O (some centres not stated)
C=C1C(=O)OC2C[C@@]3(C)CCCC(C)C3=CC12 (some centres not stated)
O[N+]1=CC=CCC1=S.On1ccccc1=S.[Zn]
COC(=O)C1OC(=O)C2OC23[C@]2(C)C(OC(C)=O)CC4C(C)(C)C(=O)CC[C@]4(C)C2CC[C@@]13C (some centres not stated)
C=C1CCC2C(CC2(C)C)C(=O)CCC1O (configuration not stated)
CC(=O)OC1CC(OC(C)=O)[C@]2(C)C(CC(OC(C)=O)[C@@]3(C)C4=CC(=O)OC(c5ccoc5)[C@]4(C)CCC32)C1(C)C (some centres not stated)
CC1CC2C3CCC4=CC(=O)C=C[C@@]4(C)[C@]3(F)C(O)C[C@]2(C)[C@]1(O)C(=O)COP(=O)(O)O (some centres not stated)
C[N+]1(C)C2CCC1CC(OC(=O)C(O)c1ccccc1)C2 (configuration not stated)
CCC(=O)O[C@H]1C(O[C@@H]2C(C)[C@H](O[C@H]3C[C@@](C)(OC)C(O)C(C)O3)C(C)C(=O)OC(CC)[C@@](C)(O)C(O)[C@H](C)C(=O)C(C)C[C@]2(C)O)OC(C)CC1N(C)C (some centres not stated)
CN(C)c1ccc(O)c2c1C[C@@H]1C[C@H]3C(N(C)C)C(=O)C(C(N)=O)=C(O)[C@@]3(O)C(=O)C1=C2O (some centres not stated)
CC1(C)C=Cc2c(cc3occ(-c4ccc5c(c4)OCO5)c(=O)c3c2O)O1
C=C1c2cccc(O)c2C(O)=C2C(=O)[C@]3(O)C(O)=C(C(N)=O)C(=O)C(N(C)C)C3C(O)C12 (some centres not stated)
C[C@]12CCC(=O)C=C1CCC1C2C(O)C[C@]2(C)C1CC[C@]2(O)C(=O)COC(=O)CCC(=O)O (some centres not stated)
Nc1nc2c(ncn2C2CC(O)C(CO)O2)c(=O)[nH]1 (configuration not stated)
COc1c2ccoc2c(OC)c2oc(=O)ccc12

Test: Confirmation and Secondary Assay for Modulators of Hemoglobin Beta Chain Splicing at IVS2 705 locus (AID 930);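 also: HeLa cells stably expressing the EGFP-705 splicing reporter; GFP fluorescence per well restored by corrected splicing of the IVS2-705 intron in EGFP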
Conditions: HeLa EGFP-705 splicing reporter, GFP fluorescence, 48 h; series mostly up to 46.1 µM
Summary of the method: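 Stable HeLa line with EGFP disrupted by mutant beta-globin intron 2 (705). Overnight attachment, then 2 days of compound at 37C, 5% CO2. Signal: peak GFP intensity summed over objects 5-250 µm.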

outcome, inactive:
COc1ccc2c(=O)ccoc2c1
NC(Cc1cnc[nH]1)C(=O)Nc1ccc2ccccc2c1 (configuration not stated)
COc1ccc2cc1Oc1ccc(cc1)CC1c3cc(c(OC)cc3CCN1C)Oc1c(OC)c(OC)cc3c1C(C2)N(C)CC3 (configuration not stated)
CC(=O)OCC(=O)[C@@]1(O)CCC2C3CCC4=CC(=O)CC[C@]4(C)C3C(=O)C[C@]21C (some centres not stated)
COc1c2ccoc2cc2oc(C)cc(=O)c12
COC(=O)CC1C(C)(C)C(=O)C2CC3C4=CC(=O)OC(c5ccoc5)[C@]4(C)CCC3[C@@]1(C)C2=O (some centres not stated)
CC(=O)OC1CC2C(C)(C)C(=O)CC[C@]2(C)C2CC[C@]3(C)C(=CC(=O)OC3c3ccoc3)[C@]12C (some centres not stated)
O=C(O)C(S)[C@@H](S)C(=O)O (some centres not stated)
COc1cc2ccc(=O)oc2c(OC)c1OC
NC(=O)c1ccc[n+]([C@@H]2OC(COP(=O)([O-])OP(=O)(O)OCC3OC(n4cnc5c(N)ncnc54)C(O)C3O)C(O)C2O)c1 (some centres not stated)
CN(N=O)C(=O)N[C@H]1C(O)C(O)C(CO)O[C@@H]1O (some centres not stated)
O=c1[nH]cnc2c1ncn2C1CC(O)C(CO)O1 (configuration not stated)
COc1cc(OC)c2c(=O)c(-c3ccccc3)coc2c1
CC1/C=C/C=C/C=C/C=C/C=C/C=C/C=C/C(OC2OC(C)C(O)C(N)C2O)CC2O[C@@](O)(CC(O)CC(O)C(O)CCC(O)CC(O)CC(=O)OC(C)[C@H](C)C1O)CC(O)C2C(=O)O (some centres not stated)
C=C1C(=O)OC2C[C@@]3(C)CCCC(C)C3=CC12 (some centres not stated)
O[N+]1=CC=CCC1=S.On1ccccc1=S.[Zn]
COC(=O)C1OC(=O)C2OC23[C@]2(C)C(OC(C)=O)CC4C(C)(C)C(=O)CC[C@]4(C)C2CC[C@@]13C (some centres not stated)
C=C1CCC2C(CC2(C)C)C(=O)CCC1O (configuration not stated)
CC(=O)OC1CC(OC(C)=O)[C@]2(C)C(CC(OC(C)=O)[C@@]3(C)C4=CC(=O)OC(c5ccoc5)[C@]4(C)CCC32)C1(C)C (some centres not stated)
CC1CC2C3CCC4=CC(=O)C=C[C@@]4(C)[C@]3(F)C(O)C[C@]2(C)[C@]1(O)C(=O)COP(=O)(O)O (some centres not stated)
C[N+]1(C)C2CCC1CC(OC(=O)C(O)c1ccccc1)C2 (configuration not stated)
CCC(=O)O[C@H]1C(O[C@@H]2C(C)[C@H](O[C@H]3C[C@@](C)(OC)C(O)C(C)O3)C(C)C(=O)OC(CC)[C@@](C)(O)C(O)[C@H](C)C(=O)C(C)C[C@]2(C)O)OC(C)CC1N(C)C (some centres not stated)
